Reference: PubChem BioAssay (Tox21)
Values joined by “and” are separate entries in the source; they are usually repeats but may differ in a detail not shown here. Identical values can stand only once. Records with an inconclusive call do not appear. Entries that show only a call come without a potency. Active and inactive are the calls of the source. Calls come from the whole dose curve; as a rule, active = well fitted activation curve with a large enough effect in the signal ratio in the repeat runs (not every such curve was filed as active); inconclusive = weak or mixed curves; inactive = flat fitted curve, though single readings scatter; the % refers to the signal ratio.

assay: p53 small molecule agonists, cell-based qHTS assay (AID 1963582); settings: HCT-116 p53RE-bla reporter, beta-lactamase FRET ratio, 16 h; series mostly up to 66 µM
From the text: National Center for Advancing Translational Sciences [NCATS]
Division of Preclinical Innovation [DPI]
U.S. Environmental Protection Agency [EPA]
National Institutes of Environmental Health Sciences [NIEHS]
National Toxicology Program [NTP]
U.S. Food and Drug Administration [FDA]
p53, a tumor suppressor protein, is activated following cellular insult, including DNA damage and other cellular stresses. The activation of p53 regulates cell fate by inducing DNA repair, cell cycle arrest, apoptosis, or cellular senescence. The activation of p53, therefore, is a good indicator of DNA damage and other cellular stresses. […] The activation of the reporter gene under culture conditions can be detected by fluorescence intensity. This cell line was used to screen the Tox21 10K compound library in a 1536-well plate format and to identify agonists that activate the p53 signaling pathway.
Tox21 Assay Protocol Summary:
The p53RE-bla cells were dispensed at 4,000 cells/5 ul/well in 1536-well black wall/clear bottom plates using a Multidrop dispenser. After the assay plates were incubated at a 37 C/5% CO2 incubator for 5 hours, 23 nL of compounds dissolved in DMSO, positive controls or DMSO only was transferred to the assay plate by a pin tool. The plates were incubated at 37 C for 16 hours. After 1 uL of LiveBLAzerTM B/G FRET substrate was added using a Flying Reagent Dispenser, the plates were incubated at room temperature for 2 hours, and fluorescence intensity was measured by an Envision plate reader.
Potency is the fitted concentration of half-maximal effect.

**Q.** Which Potency does the source give for `CC1(C)CC(N=C=O)CC(C)(CN=C=O)C1` (stereo not given) here?
**A.** inactive

**Q.** Which Potency does the source give for `CC1(C)S[C@@H]2[C@H](NC(=O)COc3ccccc3)C(=O)N2[C@H]1C(=O)O` here?
**A.** inactive

**Q.** With `O=C(Cl)c1cccc(C(=O)Cl)c1` as the compound, how does the Potency read?
**A.** inactive

**Q.** With `CC(C)(C#N)c1cc(Cn2cncn2)cc(C(C)(C)C#N)c1` as the compound, how does the Potency read?
**A.** inactive

**Q.** Which Potency does the source give for `OC[C@@H](O)[C@@H](O[C@@H]1O[C@H](CO)[C@H](O)[C@H](O)[C@H]1O)[C@H](O)[C@@H](O)CO` here?
**A.** inactive

**Q.** Which Potency does the source give for `C=CC(=O)OCCCC` here?
**A.** inactive

**Q.** Which Potency does the source give for `NC(CO)(CO)CO` here?
**A.** inactive

**Q.** For `Fc1ccc(Br)cc1`, which Potency is on record?
**A.** inactive

**Q.** With `CC(C)(Oc1ccc(C2CC2(Cl)Cl)cc1)C(=O)O` (stereo not given) as the compound, how does the Potency read?
**A.** inactive

**Q.** For `CCc1ccc(CCOc2ccc(CC3SC(=O)NC3=O)cc2)nc1` (stereo not given), which Potency is on record?
**A.** inactive

**Q.** Which Potency does the source give for `O=C1CCCCCCCCCCCN1` here?
**A.** inactive

**Q.** Which Potency does the source give for `O=C(O)Cc1c[nH]c2ccccc12` here?
**A.** inactive

**Q.** For `CC(=O)C(=O)O`, which Potency is on record?
**A.** inactive

**Q.** For `Cc1nnc(NS(=O)(=O)c2ccc(N)cc2)s1`, which Potency is on record?
**A.** inactive

**Q.** Which Potency does the source give for `CCCCCCCC(=O)OCC(O)CO` (stereo not given) here?
**A.** inactive

**Q.** Which Potency does the source give for `C=CCc1ccc(O)c(OC)c1` here?
**A.** inactive

**Q.** Which Potency does the source give for `C=C(C)C(=O)OCCC[Si](OC)(OC)OC` here?
**A.** inactive

**Q.** For `OCC1CCCO1` (stereo not given), which Potency is on record?
**A.** inactive

**Q.** With `CCN1CCCC1=O` as the compound, how does the Potency read?
**A.** inactive

**Q.** With `Cc1ncc[nH]1` as the compound, how does the Potency read?
**A.** inactive

**Q.** Which Potency does the source give for `Nc1ccc2c(O)cc(S(=O)(=O)O)cc2c1` here?
**A.** 12.9 µM (active) and 16.2 µM (active)

**Q.** Which Potency does the source give for `OC[C@@H](O)[C@H](O)[C@H](O)[C@@H](O)CO` here?
**A.** inactive

**Q.** Which Potency does the source give for `C=C(CC(=O)O)C(=O)O` here?
**A.** inactive

**Q.** Which Potency does the source give for `O=C1c2c(O)cccc2Cc2cccc(O)c21` here?
**A.** inactive

**Q.** For `CCC(O)OCCCOC` (stereo not given), which Potency is on record?
**A.** inactive

**Q.** For `Brc1ccc(Br)c(Br)c1`, which Potency is on record?
**A.** inactive

**Q.** With `O=Cc1ccccc1O` as the compound, how does the Potency read?
**A.** inactive

**Q.** With `CCCCC(CC)COC(=O)/C=C\C(=O)OCC(CC)CCCC` (stereo not given) as the compound, how does the Potency read?
**A.** inactive

**Q.** Which Potency does the source give for `O=S(=O)(O)c1ccc(O)cc1` here?
**A.** inactive

**Q.** Which Potency does the source give for `O=C(O)CC(O)C(=O)O` (stereo not given) here?
**A.** inactive

**Q.** Which Potency does the source give for `O=C1OC2(c3ccccc31)c1cc(I)c(O)c(I)c1Oc1c2cc(I)c(O)c1I` here?
**A.** inactive

**Q.** With `Cc1ccncc1` as the compound, how does the Potency read?
**A.** inactive

**Q.** With `COC(=O)C(C)Oc1ccc(Oc2ncc(C(F)(F)F)cc2Cl)cc1` (stereo not given) as the compound, how does the Potency read?
**A.** inactive

**Q.** With `COCC(C)O` (stereo not given) as the compound, how does the Potency read?
**A.** inactive

**Q.** With `O=C(O)c1ccccc1C(=O)O` as the compound, how does the Potency read?
**A.** inactive

**Q.** For `CCCCCCCCCCCCO`, which Potency is on record?
**A.** inactive

**Q.** Which Potency does the source give for `Cc1ccc(S(=O)(=O)N=C=O)cc1` here?
**A.** inactive

**Q.** Which Potency does the source give for `C[C@]12C=CC(=O)C=C1CC[C@@H]1[C@@H]2[C@@H](O)C[C@@]2(C)[C@H]1CC[C@]2(O)C(=O)CO` here?
**A.** inactive

**Q.** For `CC1=CC(=O)CC(C)(C)C1`, which Potency is on record?
**A.** inactive

**Q.** Which Potency does the source give for `C[Si]1(C)O[Si](C)(C)O[Si](C)(C)O[Si](C)(C)O1` here?
**A.** inactive
